SKKanGAS inh: blocks kanamycin growth of S. pyogenes SKKanGAS strain; BacTiter-Glo, 6 h; inhibition, % at 7.5 µM; 1.3% of 300,000 active; AID 1662;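 active = mean replicate score, as percent of positive control median, at least 50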;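 note: strain carries kanamycin resistance gene driven by streptokinase promoter and grows in 40 µg/ml kanamycin; loss of luminescence reflects streptokinase promoter inhibition or plain growth inhibition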
NALP3 yeast inh: NALP3 inhibition in yeast; Yeast reconstituted NLRP3/ASC/caspase-1, beta-gal luminescence, 24 h; inhibition, % at 10 µM; 0.39% of 330,000 active; AID 2825;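 active = inhibition of 50% or more; inactive = inhibition below 50%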
tim23-1 inh: tim23-1 yeast growth inhibition | 1.3% of 330,000 active | inhibition, % at 20 µM | S. cerevisiae tim23-1 growth, BacTiter-Glo luminescence, 24 h | AID 463212;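 active = growth inhibition of the mutant yeast at or above 50%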;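 note: temperature-sensitive mutant grown at 25 °C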
TIM10 inh: growth inhibitors of TIM10 yeast strain. AID 463195. S. cerevisiae TIM10 strain growth, BacTiter-Glo luminescence, 24 h. inhibition, % at 10 µM. 1.4% of 330,000 active;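 active = inhibition of 40% or more at the single tested concentration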;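 note: wild-type TIM10 isogenic control strain grown at permissive 25 °C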
tim10-1 inh: growth inhibitors of tim10-1 mutant yeast. inhibition, % at 20 µM. 2.2% of 330,000 active. S. cerevisiae tim10-1 ts strain growth, BacTiter-Glo, 24 h;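 active = inhibition of at least 40%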;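 note: mutant grown at 25 °C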
tim23-1 conf: confirmation of tim23-1 mutant yeast growth inhibitors. shares compounds with tim23-1 inh. S. cerevisiae tim23-1 growth, BacTiter-Glo luminescence, 24 h. inhibition, % at 20 µM. 83% of 4,400 active;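 active = inhibition above about 39% in either of two replicate wells at 20 µM, limit read from the data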;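 note: temperature-sensitive tim23-1 mutant grown at 25 °C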
Hits are given with their value; i = inactive; ? = inconclusive; nt = no result given. In the library only some 4.6% were active in any assay of this set; here they are far more common.

SMILES	SKKanGAS inh	NALP3 yeast inh	tim23-1 inh	TIM10 inh	tim10-1 inh	tim23-1 conf
Cc1ccc(C(=O)Nc2ccc(-c3csc(C)n3)cc2)cc1	i	i	i	i	i	nt
O=C(N/N=C/c1ccc(Br)s1)c1cccs1	i	i	57	i	i	63
CN1C(=O)/C(=C\c2ccccc2OCc2ccccc2)SC1=S	i	i	i	i	i	nt
CC(C)(O)C#Cc1ccc(C(=O)N2CCN(c3ccc(F)cc3)CC2)cc1	i	i	i	i	i	nt
Cc1ccc(C(=O)N2CCCC(c3ccc(Cl)cc3)=N2)cc1	i	i	i	i	i	nt
Cc1ccc(-c2n[nH]c(=S)nc2-c2ccc(C)cc2)cc1	i	nt	nt	nt	nt	nt
CN(/N=C\c1ccc(O)c(O)c1)c1nc(-c2ccccc2)cc(-c2ccccc2)n1	i	i	55	i	i	41
Cc1nc(-c2cccnc2)sc1C(=O)Nc1ccc(C(F)(F)F)cc1	i	i	i	i	i	nt
Cc1cccnc1NC(=O)C1CCC1	i	i	i	i	i	nt
CC1(C)CC(=O)C(N=Nc2ccc3ncsc3c2)=C(O)C1	i	i	59.6	i	i	i
CC[C@@H]1C(c2ccccc2)=NN(c2ccc(Br)cc2)[C@H]1C(=O)N1CCOC1=O	nt	nt	58	i	i	i
CC(=O)N1CCN(C(=O)CSc2nc3c(cnn3-c3ccccc3)c(=O)[nH]2)CC1	i	i	i	i	i	nt
O=C(NCc1csc(-c2cccs2)n1)Nc1cccc(Cl)c1	i	i	53	i	i	64
Cc1ccc(NCc2ccc(O)c3ncccc23)cc1	i	i	i	i	i	nt
Cc1ccc(Sc2ccc(N)cc2C#N)cc1	i	i	58.1	i	i	i
O=C(Nc1ccc(C(=O)N2CCCCC2)cc1)c1ccc([N+](=O)[O-])cc1	i	i	i	i	i	nt
COCCNC(=S)NNC(=O)c1cccs1	i	i	i	i	i	nt
O=C(NCc1ccccc1CN1CCCC1)c1cccc(N2CCCC2=O)c1	nt	i	i	i	i	nt
Cn1cc(SCC(=O)Nc2ccc3c(c2)OCO3)c2ccccc21	i	i	i	i	i	nt
O=C(NCCc1c[nH]c2ccccc12)OCCCCOC(=O)NCCc1c[nH]c2ccccc12	i	i	i	i	i	nt
C/C(=N/NS(=O)(=O)c1ccc(CC(C)C)cc1)c1ccncc1	i	i	i	i	i	nt
O=C(NCCc1c[nH]c2ccccc12)/C(=C\c1ccco1)NC(=O)c1ccco1	i	i	94.2	i	i	i
O=C(CN1C(=O)NC2(CCCC2)C1=O)Nc1cc(Cl)ccc1Oc1ccccc1	nt	i	i	i	i	nt
CCOc1ccc(-c2nc(N)ncc2Oc2ccc(OC)cc2)c(O)c1	i	i	55.9	i	i	62.5
CN(C)c1nc(N)c([N+](=O)[O-])c(N2CCCCCC2)n1	i	i	54.3	i	i	39.0
SMILES	SKKanGAS inh	NALP3 yeast inh	tim23-1 inh	TIM10 inh	tim10-1 inh	tim23-1 conf
Cc1ccc(-c2nnn(CC(=O)N3CCCCC3)n2)cc1	i	i	i	i	i	nt
c1ccc2c(c1)ncc1cccn12	i	i	i	i	i	nt
OCC[C@H]1C[C@@H](O)[C@H](O)[C@@]2(Cc3ccccc3O2)O1	nt	i	i	i	i	nt
CC(=O)N/C(=N/c1nc(C)cc(C)n1)Nc1cccc(C)c1C	i	i	i	i	i	nt
O=C(COC(=O)c1ccc(O)cc1)Nc1cc(S(=O)(=O)N2CCOCC2)ccc1Cl	nt	i	i	i	i	nt
CCOC(=O)N1CCC(C(=O)NNC(=O)c2ccc(Cl)cc2Cl)CC1	i	i	i	i	i	nt
COc1cc(S(=O)(=O)n2nnc3ccccc32)c(OC)cc1Cl	i	i	61.2	i	i	56.4
CN(CCC#N)C(=O)COC(=O)c1ccc2c(c1)C(=O)N(C1CCCCC1)C2=O	i	i	i	i	i	nt
COC(=O)c1cc(S(=O)(=O)NCC2CCN(CCc3ccc(OC)cc3)CC2)cn1C	i	i	i	i	i	nt
CCn1c(/C=N/c2nc3ccccc3n2C)nc2ccccc21	i	i	56	i	i	42
COc1ccc(S(=O)(=O)N2CCOC23CCN(S(=O)(=O)c2ccc(Cl)cc2)CC3)cc1	i	i	52	i	i	42
Clc1nssc1=Nc1nncs1	nt	i	51.5	i	i	76.2
CCCCCCn1c(=O)c(-c2ccccc2)c(O)c2ccccc21	i	i	50	i	i	44
CC(C)(C)c1cc(CCC(=O)NNC(=O)c2ccco2)cc(C(C)(C)C)c1O	i	i	i	i	i	nt
NC(N)=N/N=C/c1ccc(OCc2ccccc2)c(OCc2ccccc2)c1	?	i	60	i	i	49
O=C(Nc1nc2ccccc2[nH]1)c1ccc(OC(F)F)cc1	nt	i	63.4	i	i	59.1
Cc1cccc(S(=O)(=O)Nc2nc3ccccc3nc2OC(C)C)c1	i	i	53	i	i	49
Oc1ccc2ccccc2c1C=Nc1ccccc1Br	i	i	53.3	i	i	50.9
CC[C@@H]1C(c2ccc(F)cc2)=NN(c2ccc(Br)cc2)[C@H]1C(=O)N1CCOC1=O	nt	nt	58	i	i	44
Cc1cccc(NS(=O)(=O)c2ccc3c(c2)oc(=O)n3C)c1C	i	i	95	i	i	i
Cc1ccc(C(=O)Nc2ccccc2C(=O)O)cc1NC(=O)COc1c(C)cccc1C	i	i	i	i	i	nt
O=c1c2cn[nH]c2nc(SCc2cc(=O)n3cc(Br)ccc3n2)n1-c1ccc(Br)cc1	i	i	i	i	i	nt
COc1ccc(Br)cc1CN(C)C(=O)c1ccccc1OCc1c(C)noc1C	i	i	i	i	i	nt
COc1ccc(-c2cc(C(F)(F)F)nc(SCC(=O)N3CCOCC3)n2)cc1OC	i	i	i	i	i	nt
COc1ccc2[nH]c(C)c(CCNC(=S)Nc3cc(C)ccc3C)c2c1	i	i	i	i	i	nt
COc1ccc(C2=NNC(c3cccs3)=Nc3ccc(OC)cc32)cc1	i	i	60	i	i	61
O=C(Nc1ccc(S(=O)(=O)N2CCOCC2)cc1)c1ccc([N+](=O)[O-])o1	i	i	i	i	i	nt
Cc1cccc(N=Nc2ccc(O)c3ncccc23)c1	92	i	60	i	i	56
COc1cccc(OC)c1C(=O)Nc1ccc(C(=O)c2ccncc2)cc1	i	i	i	i	i	nt

Source: PubChem (several laboratories)
